From PubChem
APEX1 inh: blocks human APE1 abasic DNA cleavage; Potency, µM (doses to about 65.8 µM), inactives show top-dose activity change, negative = inhibition, hits mostly inhibitors; AID 2517; P27695; recombinant APE1, TAMRA/BHQ-2 abasic DNA cleavage fluorescence; 0.35% of 350,000 active;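 further: plate controls were vehicle for no effect and reference inhibitor for full effect; nearly all actives have a fitted effect of over 55% in size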
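Enzyme (0.75 nM final) and test compound are incubated 15 min at room temperature before adding 50 nM quenched THF abasic-site duplex. Cleavage dequenches TAMRA, followed at 525/598 nm over three reads one minute apart.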
RECQ1 helicase: inhibitors of human RECQ1 DNA helicase | P46063 | RECQ1 DNA unwinding, red fluorescence kinetic read | Potency, µM (highest dose often 57.3 µM), for the others: top-dose activity, negative = inhibition, actives largely listed as inhibitors | 0.54% of 240,000 active;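 further: plate controls were vehicle for no effect and no enzyme for full effect; nearly all actives have a fitted effect of over 30% in size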
Target sequence (P46063 whole entry, looked up): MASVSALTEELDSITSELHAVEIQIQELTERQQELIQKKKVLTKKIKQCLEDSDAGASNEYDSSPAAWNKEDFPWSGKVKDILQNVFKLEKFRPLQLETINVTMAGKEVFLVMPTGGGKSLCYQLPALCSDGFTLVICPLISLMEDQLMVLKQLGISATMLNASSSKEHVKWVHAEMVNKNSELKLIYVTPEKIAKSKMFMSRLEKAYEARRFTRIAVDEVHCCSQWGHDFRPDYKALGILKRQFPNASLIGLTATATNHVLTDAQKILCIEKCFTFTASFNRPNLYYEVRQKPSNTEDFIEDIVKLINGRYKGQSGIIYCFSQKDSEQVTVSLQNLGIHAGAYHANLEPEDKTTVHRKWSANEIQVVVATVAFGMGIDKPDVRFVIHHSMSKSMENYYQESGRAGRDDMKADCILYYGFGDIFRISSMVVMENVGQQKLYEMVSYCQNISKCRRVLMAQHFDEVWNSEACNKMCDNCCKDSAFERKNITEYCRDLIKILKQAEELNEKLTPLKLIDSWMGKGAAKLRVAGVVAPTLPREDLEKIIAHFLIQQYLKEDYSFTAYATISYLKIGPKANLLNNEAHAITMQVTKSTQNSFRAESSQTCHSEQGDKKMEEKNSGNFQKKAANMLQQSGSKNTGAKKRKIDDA
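RECQ1T1 50 nM; forked duplex (20 bp + 30-nt ss tails) 200 nM, ATP 2 mM final; pH 8.0, 2 mM MgCl2, 2.5 ug/ml poly(dI-dC); 15 min compound preincubation; discontinuous kinetic read over 2 h at RT.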
BLM helicase inh: inhibitors of human Bloom syndrome helicase BLM; Potency, µM (doses to about 56.1 µM), without a hit: at the highest dose activity change, negative = inhibition, most hits filed as inhibitors; recombinant BLM DNA unwinding, fluorescence dequenching; AID 2528; P54132; 0.2% of 350,000 active;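 further: plate controls were vehicle for no effect and no enzyme for full effect; nearly all actives have a fitted effect of over 35% in size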
L3MBTL1 block: blocks human L3MBTL1; Potency, µM (doses to about 57.1 µM), for the others: at the top dose activity, negative = inhibition, hits mostly inhibitors; 0.66% of 230,000 active; Q9Y468; AlphaScreen L3MBTL1–H3K9me1 peptide binding; further: nearly all actives have a fitted effect of over 60% in size
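L3MBTL1 (50 nM) pre-complexed 30 min with biotinylated H3(1-15)K9me1 peptide (75 nM), then compounds added for 30 min at room temperature; AlphaScreen streptavidin donor/nickel chelate acceptor beads (10 ug/mL final) read after 30 min dark incubation.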
* = called active by the depositor; i = inactive; u = inconclusive; x = not tested or not shown; [ ] = remark or other dose. Rows were chosen to be rich in hits. Some 0.78% of all compounds tested hit in one or more screens of this group. The call rests on the fitted dose curve; in most records, active means well fitted curve in the direction sought with a large enough effect; inconclusive means small, poorly fitted or top-dose-only effect, or another doubt; inactive means no such curve, though single readings can be large; an effect the other way counts as inactive or inconclusive. Unless noted, on the % scale 0 is the no-effect control and ±100 the full control effect; potency means the concentration at half of the fitted maximal effect.

SMILES | APEX1 inh | RECQ1 helicase | BLM helicase inh | L3MBTL1 block
Oc1cc(-c2ccncc2)cc2cccnc12 | 15% | x | x | 7.1µM*
CCCCCN(CCCCC)C(=O)[C@H](CCC(=O)O)NC(=O)[C@H](Cc1ccc(OP(=O)(O)O)cc1)NC(C)=O | -2% | -16% | 1% | x
O=c1cc(-c2ccc(O)c(O)c2)oc2ccc3ccccc3c12 | 0.42µM* | x | x | -10%
Oc1cc2c(c(Cl)c1O)CCNC[C@H]2c1ccccc1 | 10% | u | -7% | x
Cc1ccc(O)c(N=NC2=C(O)CC(C)(C)CC2=O)c1 | -10% | 10% | -6% | 28µM*
COc1cc(O)cc(OC)c1OC | 14% | i | -2% | x
CCc1ccc(S(=O)(=O)/N=C2\C=C(Nc3cccc(C(=O)O)c3)C(=O)c3ccccc32)cc1 | 37% | x | 25µM* | x
Cc1ccc(-n2ncc(C(=O)N3CCN(C4CCCCC4)CC3)c2C2CCN(C(=O)OC(C)(C)C)CC2)cc1C | x | x | -1% | x
Oc1c(C(Nc2ccccn2)c2ccccn2)ccc2cccnc12 (configuration not stated) | -5% | -4% | -2% | 28µM*
Oc1cc(Nc2cccnc2)cc2cccnc12 | 25% | x | x | 32µM*
O=C1NC(=Nc2ccc(O)cc2)S/C1=C/c1ccco1 | u | -5% | -8% | x
COc1ccccc1N(CC(=O)NCc1ccco1)S(=O)(=O)c1ccc(C)cc1 | 21µM* | x | -30% | x
CC1=CC(=O)c2c(O)ccc(O)c2C1=O | 2µM* | 3.5µM* | 18µM* | 0.79µM*
COC[C@@H](O)[C@@H](OC)[C@H](OC)[C@H](Cc1c(OC)cc(OC)cc1OC)OC | 3% | i | 1% | x
CCOc1ccc(-c2nnc(SCC(=O)NCc3ccc(C)cc3)nc2-c2ccc(OCC)cc2)cc1 | x | x | -3% | x
O=C(O)c1cccc(-c2nc(-c3ccccc3C(F)(F)F)no2)c1 | 7% | x | x | x
O=C1C=C(c2ccc3cc[nH]c3c2)C[C@@H](c2ccc3c(c2)OCO3)C1 | 12µM* | x | x | 32µM*
CCc1ccc(NC(=O)C2CCN(S(=O)(=O)c3c(C)noc3/C=C\c3ccc(OC)cc3)CC2)cc1 | x | x | 0% | x
CN(C)CC/C=C1/c2ccccc2CSc2ccccc21 | 16%[21 µM] | x | x | x
O=C(c1cc2c(s1)CCCC2)N1CCN(Cc2ccc3c(c2)OCO3)CC1 | 6% | -6% | -6% | -3%
CCCCNc1c2c3c(cccc3n(C)c1=O)C(=O)c1ccccc1-2 | -3% | 32µM* | -13% | 94%
CC(=O)NC1C(OC2OC(CC(O)C3OC([N+]4=CCC(=O)NC4=O)C(O)C3O)C(O)C(O)C2NC(=O)/C=C/CCCCCCCCC(C)C)OC(CO)C(O)C1O (configuration not stated) | -3% | 25% | x | x
Oc1ccc(/C=N/NC(=S)Nc2cccnc2)c(O)c1O | 0.79µM* | 3.5µM* | -20% | x
O=C1C(Nc2ccc(O)cc2)=C/C(=N/S(=O)(=O)c2cccs2)c2ccccc21 | u | -6% | u | 13µM*
O=C(O)CC/C(=C\c1cc([N+](=O)[O-])ccc1Cl)c1nc2ccccc2s1 | -4% | 4% | 0% | 2%
SMILES | APEX1 inh | RECQ1 helicase | BLM helicase inh | L3MBTL1 block
O=C1NN(c2ccc(Cl)cc2)C(=O)/C1=C\c1ccc(-c2cccc(C(=O)O)c2)o1 | 7.9µM* | u | -26% | x
CCC(O)c1c(-c2ccccc2)nn(C)c1Cl (configuration not stated) | 0% | u | 1% | 8%
CCNc1ccc(Br)cc(C(=O)/C=C/c2c(Cl)cccc2Cl)c1=O | u | 1% | u | 8.9µM*
O=c1nc2c(O)cccn2c2c1c(=O)[nH]c1ccccc12 | 4% | -8% | 7.9µM* | -11%
O=C(O)CC12CC3CC(C1)CC(n1ncc(NCc4ccccc4Cl)c(Cl)c1=O)(C3)C2 | 1% | -2% | -1% | 10%
COc1ccccc1C(=O)NC(=S)/C=C1/N(C)c2ccccc2C1(C)C | 8% | -9% | -9% | 13µM*
CC(C)NC(=O)CC(=O)N/N=C/c1cccs1 | 5% | -7% | 18µM* | 1%
CC(C)(C)n1ncc2c(=O)n(Cc3cccc(C#N)c3)cnc21 | -6% | x | x | x
C/C=C(/CC[C@@H](C)[C@H]1CC[C@H]2C3=CC[C@H]4[C@H](C)[C@@H](O)CC[C@]4(C)[C@H]3CC[C@]12C)C(C)C | 4% | x | x | x
COc1cc(Br)c(Br)cc1N | -7% | i | -10% | 3.5µM*
CCn1c(/C=C/c2ccc(O)c(O)c2)nc2ccccc2c1=O | -19% | x | -12% | 20µM*
O=c1c(O)c(-c2cc(O)c(O)c(O)c2)oc2cc(O)ccc12 | 0.28µM* | 4.5µM* | -27% | x
Cc1c(C)c2cccnc2c2ncccc12 | -28% | x | x | 0.79µM*
CC(C)(C)C(=O)Cn1ncc(Cl)c(Cl)c1=O | 0% | -1% | -4% | 30%
O=C(Nc1cc(Cl)cc(Cl)c1)c1cc(S(=O)(=O)NC2CCCC2)ccc1F | x | x | -10% | x
O=C(O)c1ccc2nc(-c3ccco3)c(-c3ccco3)nc2c1 | u | -14% | -1% | 2.2µM*
CCc1ccc(Nc2nnc(SCC(=O)NC(=O)CN3CCCC3=O)s2)cc1 | 13µM* | x | x | -8%
Oc1ccc2ccccc2c1N=Nc1ccccn1 | 0% | i | -3% | 10µM*
O=C1COc2ccc(C(=O)COC(=O)/C=C/c3ccc(Br)o3)cc2N1 | u | x | x | 3.5µM*
N#Cc1c(-c2ccc(-c3ccccc3)cc2)no[n+]1[O-] | -7% | x | x | x
Cc1ccc(N(C)C(=O)c2noc3c2CCCCC3)cc1C | x | x | -7% | x
CC(CNC(=O)c1ccc(CSc2nc3ccncc3n2Cc2cccc(F)c2)cc1)c1ccccc1 (configuration not stated) | x | x | -6% | x
O=C(N/N=C1/C(=O)c2cccc3cccc1c23)c1ccc(Cl)cc1 | 0% | i | 10µM* | x
NCCNCCN | 3.5µM* | 5.6µM* | -2% | x
CCCCC#CC1C=CC(OC(C)=O)C(COC(C)=O)O1 (configuration not stated) | 13%[12.4 µM] | i[11.5 µM] | -1%[12.4 µM] | x
O=c1c2ccccc2c(C=NCc2ccccn2)c(O)n1-c1ccccc1 | 3% | -1% | -4% | 3%
O=C(N/N=C/c1c[nH]c2ccccc12)c1cc(-c2ccccc2)n[nH]1 | 8% | 25µM* | -19% | -12%
Cc1cccc(N2CCN(C(=O)CS(=O)(=O)Cc3nc(-c4ccccc4C)oc3C)CC2C)c1 (configuration not stated) | x | x | -11% | x
O=C(N/N=C/c1ccc(-c2ccccc2[N+](=O)[O-])o1)c1cncc(Br)c1 | 16% | -4% | -11% | -6%
